{"source": "PubChem BioAssay AID651582", "about": "(Sanford-Burnham Center for Chemical Genomics, 2012)", "note": "Out of some 230,000 compounds screened, about 1,500 (0.65%) were called active.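 The calls were made as follows: active = pattern-corrected inhibition of lipid staining of at least 50% with the nuclear-stain viability signal not falling by more than 50%; inactive = the rest, inconclusive results apart.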 The list comes from a sample in which actives are over-represented; it also holds similar structures and randomly drawn compounds."}
{"assay": "TAG lipid buildup reduction in H9c2 cells – cell-based, uHTS, fluorescence, primary screen (AID 651582);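 as to inhibition: 0% = DMSO wells and 100% = triacsin C control wells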", "details": "Nile Red lipid (TAG) fluorescence, at 12.5 µM, cells loaded with 200 µM oleic acid; DAPI nuclei signal change (viability), lower = more cytotoxic: measured here: DAPI nuclei count viability; inhibition: stronger effect = higher value", "units": {"DAPI nuclei signal change (viability), lower = more cytotoxic": "%"}}
{"compound": "CCN1C(=O)/C(=C\\N2CCOCC2)SC1=S", "DAPI nuclei signal change (viability), lower = more cytotoxic": 1.56, "inhibition": "1.92% (inactive)"}
{"compound": "CCN(CC(=O)Nc1ccc(NC(C)=O)cc1)C(=O)CSC(=S)N1CCCC1", "DAPI nuclei signal change (viability), lower = more cytotoxic": -7.39, "inhibition": "-13.5% (inactive)"}
{"compound": "COc1cccc(NC(=O)CN(C)C(=O)c2ccccc2CCc2ccccc2)c1", "DAPI nuclei signal change (viability), lower = more cytotoxic": -2.81, "inhibition": "1.2% (inactive)"}
{"compound": "Cc1cccc(-n2ncc(Cl)c(Cl)c2=O)c1", "DAPI nuclei signal change (viability), lower = more cytotoxic": -35.3, "inhibition": "75.4% (active)"}
{"compound": "Cn1nccc1NC(=O)Nc1ccc(OC(F)(F)F)cc1", "DAPI nuclei signal change (viability), lower = more cytotoxic": 0.761, "inhibition": "-19.5% (inactive)"}
{"compound": "COC(C[C@@H](O)C[C@H](O)[C@H](C)OCc1ccccc1)OC", "DAPI nuclei signal change (viability), lower = more cytotoxic": 5.91, "inhibition": "-1.79% (inactive)"}
{"compound": "CCc1nc2c(OCc3ccc(F)c(F)c3)cccn2c1N(C)C(=O)c1ccco1", "DAPI nuclei signal change (viability), lower = more cytotoxic": -19.3, "inhibition": "7.19% (inactive)"}
{"compound": "NNC(=O)c1nnn(-c2nonc2N)c1CN1CCCC1", "DAPI nuclei signal change (viability), lower = more cytotoxic": -4.78, "inhibition": "-6.85% (inactive)"}
{"compound": "CCOC(=O)/C=c1\\s/c(=C\\c2ccc(C#N)cc2)c(=O)n1CC(=O)Nc1cccc(C)c1C", "DAPI nuclei signal change (viability), lower = more cytotoxic": -32.2, "inhibition": "50.4% (active)"}
{"compound": "O=C(Nc1ccc(OC(F)(F)F)cc1)c1ccc2c(c1)no[n+]2[O-]", "DAPI nuclei signal change (viability), lower = more cytotoxic": -44.5, "inhibition": "57.3% (active)"}
{"compound": "Cc1cc(C)cc(NC(=O)NCc2ccccn2)c1", "DAPI nuclei signal change (viability), lower = more cytotoxic": 7.71, "inhibition": "-29.5% (inactive)"}
{"compound": "Cc1ccc(S(=O)(=O)N(Cc2cccc([N+](=O)[O-])c2)C(=O)N2CCN(C)CC2)cc1", "DAPI nuclei signal change (viability), lower = more cytotoxic": -12.6, "inhibition": "6.71% (inactive)"}
{"compound": "COc1ccc(C(=O)NCc2ccccc2C)cc1S(=O)(=O)NC1CCCC1", "DAPI nuclei signal change (viability), lower = more cytotoxic": 1.26, "inhibition": "-5.94% (inactive)"}
{"compound": "CCCCCCCCNS(=O)(=O)CCNC1CCCCC1", "DAPI nuclei signal change (viability), lower = more cytotoxic": -4.65, "inhibition": "5.91% (inactive)"}
{"compound": "Cc1[nH]c2ccccc2c1C(=O)C(=O)NCc1nnnn1-c1cccc(F)c1", "DAPI nuclei signal change (viability), lower = more cytotoxic": 9.45, "inhibition": "-12.5% (inactive)"}
{"compound": "CCN(CC)S(=O)(=O)c1ccc(N2CCOCC2)c(NC(=O)c2ccc(=O)n(C)n2)c1", "DAPI nuclei signal change (viability), lower = more cytotoxic": -1.89, "inhibition": "5.11% (inactive)"}
{"compound": "O=C(Nc1nc2ccc([N+](=O)[O-])cc2s1)c1ccncc1", "DAPI nuclei signal change (viability), lower = more cytotoxic": 12.5, "inhibition": "-10.5% (inactive)"}
{"compound": "O=[N+]([O-])c1ccc(C=NN=Cc2ccc([N+](=O)[O-])cc2)cc1", "DAPI nuclei signal change (viability), lower = more cytotoxic": -4.6, "inhibition": "6.59% (inactive)"}
{"compound": "COc1cc(C(=O)OCC(=O)NC23CC4CC(CC(C4)C2)C3)cc(OC)c1OC", "DAPI nuclei signal change (viability), lower = more cytotoxic": -0.331, "inhibition": "-18.4% (inactive)"}
{"compound": "COc1ccc2sc(-c3ccc(S(C)(=O)=O)cc3)c(C#Cc3cncn3C)c2c1", "DAPI nuclei signal change (viability), lower = more cytotoxic": 54.1, "inhibition": "93.5% (active)"}
{"compound": "Cc1cc(N/N=C\\c2ccc(Br)cc2)nc(-n2nc(C)cc2C)n1", "DAPI nuclei signal change (viability), lower = more cytotoxic": -21.7, "inhibition": "59% (active)"}
{"compound": "CC(=O)Nc1ccc2nc(NC(=O)CS(=O)(=O)c3ccc(F)cc3)sc2c1", "DAPI nuclei signal change (viability), lower = more cytotoxic": -3.72, "inhibition": "-0.551% (inactive)"}
{"compound": "COc1ccc(CNC(=O)CNC(=O)c2sc3ccccc3c2Cl)cc1OC", "DAPI nuclei signal change (viability), lower = more cytotoxic": -2.17, "inhibition": "10.6% (inactive)"}
{"compound": "O=C(Cc1ccccc1)N1CCN(S(=O)(=O)c2ccc([N+](=O)[O-])cc2)CC1", "DAPI nuclei signal change (viability), lower = more cytotoxic": -3.05, "inhibition": "-0.872% (inactive)"}
{"compound": "O=S(=O)(Cc1cc(Sc2ccccc2)nc(-c2ccccc2)n1)c1ccccc1", "DAPI nuclei signal change (viability), lower = more cytotoxic": -1.14, "inhibition": "12.7% (inactive)"}
{"compound": "O=C(COC(=O)c1cccc(Cl)c1Cl)NC1CCCCCC1", "DAPI nuclei signal change (viability), lower = more cytotoxic": 6.13, "inhibition": "-15.2% (inactive)"}
{"compound": "CN(/N=C/c1ccccc1)C(=S)c1ccccc1", "DAPI nuclei signal change (viability), lower = more cytotoxic": -19.1, "inhibition": "63.6% (active)"}
